High-throughput results deposited in PubChem BioAssay by National Center for Advancing Translational Sciences (NCATS).
Sampled rows, rich in hits. Any-hit rate of the full collection: about 7.3%.
AmpC no deterg: inhibitors of E. coli AmpC beta-lactamase without detergent; P00811; AmpC nitrocefin hydrolysis, absorbance 480 nm, 0.0001% Triton; Potency, µM (highest dose often 57.1 µM), most hits filed as inhibitors; 330,000 compounds, 0.52% hits; AID 485341; further: nearly all actives have a fitted effect of over 20% in size
Target sequence (P00811 whole entry, looked up): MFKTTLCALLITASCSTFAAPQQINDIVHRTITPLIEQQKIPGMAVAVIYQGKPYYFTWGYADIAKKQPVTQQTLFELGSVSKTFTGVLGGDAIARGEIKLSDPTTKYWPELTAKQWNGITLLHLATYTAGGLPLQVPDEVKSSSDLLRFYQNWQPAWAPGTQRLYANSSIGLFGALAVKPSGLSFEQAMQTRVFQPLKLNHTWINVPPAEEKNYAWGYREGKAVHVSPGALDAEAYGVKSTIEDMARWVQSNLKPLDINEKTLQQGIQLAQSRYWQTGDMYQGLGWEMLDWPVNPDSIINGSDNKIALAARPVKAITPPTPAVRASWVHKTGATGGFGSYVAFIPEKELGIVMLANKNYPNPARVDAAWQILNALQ
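20 mM phosphate pH 7.0 + 0.01% (detergent screen) or 0.0001% Triton X-100; 5.3 nM AmpC reagent; cpd preinc 15 min RT; nitrocefin (800 uM stock) to start; A480 q20 s × 4 min; Activity was normalised to no-enzyme and no-compound control wells.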
HCV inhibitor: inhibitors of hepatitis C virus infection. Huh7.5.1 HCVcc-Cre infection, luciferase reporter, 44 h. Potency, µM (highest dose often 41.8 µM), most hits filed as inhibitors. 340,000 compounds, 3.4% hits. AID 651820
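After 44 h co-culture of compound, cells and HCVcc-Cre (~0.5 moi), substrate is added for 15 min at room temperature and luciferase measured over 15 sec. Cells were seeded at 1,000/well and pre-cultured 4 h.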
AmpC detergent: blocks E. coli AmpC beta-lactamase in detergent assay | P00811 | AID 485294 | Potency, µM (titrated, usually from 114 µM), usual class: inhibitors | 370,000 compounds, 0.041% hits | AmpC hydrolysis of nitrocefin, absorbance 480 nm, 0.01% Triton; further: nearly all actives have a fitted effect of over 25% in size
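AmpC (5.3 nM in the dispensed reagent) in 20 mM phosphate pH 7.0 with 0.01% (detergent screen) or 0.0001% Triton X-100 was preincubated with compounds for 15 min at room temperature. Nitrocefin was then added from an 800 uM solution, and hydrolysis was followed at 480 nm.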
HCMV inh: blocks human cytomegalovirus replication. AID 1259415. HFF cells, HCMV-luciferase reporter, 72 h; stronger effect = lower value. activity change, negative = inhibition, % at 57.5 µM. 410,000 compounds, 4.5% hits; in the data active means activity change below about -60%; inconclusive means no clear call, values can overlap the other calls; inactive means above about -39%
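Inhibition of viral replication was scored as loss of reporter luminescence in HFFs infected with HCMV-luciferase (MOI 1 PFU/cell) for 72 h; compounds tested at 2 doses, normalized to buffer and Salinomycin controls.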
FMDV inh: antivirals against foot and mouth disease virus. FMDV antiviral cell-based qHTS. Potency, µM (highest dose often 57.9 µM), hits mostly inhibitors. 410,000 compounds, 1.2% hits. AID 1159524; calls by dose curve; tested in HEK293T cells; further: read-out not given here; nearly all actives have a fitted effect of over 45% in size
Hits are given with their value; . = inactive; ? = inconclusive; / = no result shown; + = active, no number; ! = a repeat was not active. Unless noted, the call rests on the fitted dose curve; in most records, active means well fitted curve in the direction sought with a large enough effect; inconclusive means small, poorly fitted or top-dose-only effect, or another doubt; inactive means no such curve, though single readings can be large; an effect the other way counts as inactive or inconclusive.

SMILES	AmpC no deterg	HCV inhibitor	AmpC detergent	HCMV inh	FMDV inh
COc1ccc(NC(=O)Cn2c(=O)n(Cc3ccccc3Cl)c(=O)c3cc(OC)c(OC)cc32)cc1	/	/	.	.	?
Cc1cccc(C)c1-n1nnnc1C(C1CC1)N1C(=O)C(=O)c2ccccc21 (centres undefined)	/	/	/	.	/
Cc1ccc(CNCc2c(C(=O)O)n(Cc3ccc(C)cc3)c3cc(C)ccc23)cc1	/	/	.	-107	.
CN1CCC(N2CCN(C3CN(Cc4cn(Cc5ccc(C(F)(F)F)cc5)nn4)S(=O)(=O)C3)CC2)CC1 (centres undefined)	/	/	/	.	.
CCOC(=O)c1c(C)[nH]c(C)c1C(=O)COC(=O)COc1ccc(Cl)c(C)c1	.	.	?	.	.
CCC1CCCCN1c1nc2c(C=O)c(C)nn2c2ccccc12 (centres undefined)	.	10µM	.	-64	.
Cc1ccc2c(c1)c1c3n2CCN(C(=O)CN2CCN(C)CC2)C3CCC1 (centres undefined)	.	?	.	.	.
Cc1ccc(C(=O)N2CCCCC2)cc1NC1=C(Cl)C(=O)N(Cc2ccccc2)C1=O	.	?	.	-66	?
Cc1ncc2c(c1CNS(=O)(=O)N(C)C)CCN(C(=O)/C=C/c1ccccc1F)C2	/	/	/	/	.
C=C1CCC[C@]2(C)C[C@H]3OC(=O)C(CNC(C)CCCC(C)C)[C@H]3CC12 (some centres undefined)	.	?	.	-67.6	.
COc1cccc(-c2ncn(CCc3ccccc3OC)c2C(C)C)c1	/	/	/	-101	32µM
CCCN1CCN(CCCNC(=O)c2cc3c(s2)-c2c(C)cccc2OC3)CC1	.	2.5µM	?	-70!	.
Cc1ccc(-n2ncc3c(N4CCCCC4)ncnc32)cc1	/	/	.	-101	?
Cn1cccc1/C=N\NC(=O)Cc1ccc(Br)c2ccccc12	.	10µM	?	-80	?
O=C(Nc1ccccc1)C1=C(c2ccccc2)S(=O)(=O)CCS1(=O)=O	.	?	.	-93	14µM
COc1ccc(NC(=O)CCC(=O)N2CCOCC2)c([N+](=O)[O-])c1	.	.	.	.	.
CN(C)c1cccc(C(=O)OCC(=O)Nc2ccccc2-c2ccccc2)c1	.	?	.	.	?
CC(C)CNC(=O)c1cc([N+](=O)[O-])ccc1N1CCCCC1	.	.	.	?	.
CCOc1cc(NC(=S)NCC2CCCO2)c(OCC)cc1NC(=O)c1ccc(C)cc1 (centres undefined)	.	?	.	.	.
O=C(Nc1ccc(S(=O)(=O)N2CCCC2)cc1)c1ccc(OCC2CCCO2)cc1 (centres undefined)	.	11µM	.	-88	18µM
COC(=O)c1c(-c2ccc(N(C)C)cc2)sc2ccc(OC)cc12	.	?	/	.	.
COc1cc(CCC(=O)OCC(=O)Nc2sccc2C(N)=O)cc(OC)c1OC	.	12.6µM	.	.	17.8µM
COc1cccc(CN(C)CC(=O)Nc2cc(S(=O)(=O)N3CCCC3)ccc2Cl)c1OC	.	2.8µM	.	.	?
COc1ccc(-n2cc(-c3ccc(OC)c(OC)c3)[nH]c2=S)cc1	.	?	.	.	.
CCc1ccc2[nH]c(=O)c(CN(Cc3ccccc3)C(=O)Nc3ccccc3OC)cc2c1	.	2.51µM	.	?	.
SMILES	AmpC no deterg	HCV inhibitor	AmpC detergent	HCMV inh	FMDV inh
Cc1cccc(NC(=O)CN2C(=O)C(c3ccccc3)=NC23CCC(C)CC3)c1 (centres undefined)	/	/	.	-61	.
COc1ccc(CNS(=O)(=O)c2ccc3c(c2)N(C(C)=O)CC(C)S3)cc1 (centres undefined)	.	?	.	-91	?
CC(=O)Oc1ccccc1C(=O)C=Cc1cccc([N+](=O)[O-])c1	/	?	/	-77	28µM
CCC(Oc1ccccc1)C(=O)Nc1ccc2oc(-c3ccc(OC)cc3)nc2c1 (centres undefined)	/	/	.	.	.
CC(=O)c1oc2ccccc2c1NC(=O)COC(=O)c1ccc(-n2nc(C)cc2C)cc1	.	?	?	.	.
CC(OC(=O)C1=COCCO1)C(=O)NC1CCCCC1C (centres undefined)	.	.	.	.	.
CCOc1ccc(NC(=O)c2ccc(CN3CCc4ccccc4C3)cc2)cc1	.	2µM	?	?	?
N#Cc1ccc(C2=NC(C(F)(F)F)(C(F)(F)F)c3c(n(Cc4ccco4)c(=O)[nH]c3=O)N2)cc1	.	.	.	-85	.
Cc1ccc(Cn2c(C(=O)O)c(CNCc3ccc(C)o3)c3ccc(C)cc32)cc1	/	/	.	.	.
Cc1cc(C(=O)CSc2ncn[nH]2)c(C)n1-c1cccc(S(=O)(=O)N2CCOCC2)c1	.	?	.	.	28.2µM
CCOC(=O)c1c(-c2ccc(C)o2)csc1NC(=O)CN1CCC(C(N)=O)CC1	.	4.5µM	.	.	?
CC(=O)N1N=C(c2cccc([N+](=O)[O-])c2)OC1c1ccc(Cl)cc1Cl (centres undefined)	.	10µM	?	.	?
CCOC(=O)c1ccc(NC(=O)c2ccc(CN3CCc4ccccc4C3)cc2)cc1	.	1.4µM	.	.	?
COc1ccc(N2CCN(C(=O)C3CCN(S(=O)(=O)c4ccc5c(c4)CC(C)N5C(=O)C4CC4)CC3)CC2)cc1 (centres undefined)	/	/	/	.	/
CC(C)(C)OC(=O)NCCCC[C@H](NC(=O)c1nc[nH]c1C(=O)NCC(=O)OCc1ccccc1)C(=O)OC(C)(C)C	.	.	?	-89	.
O=C(/C=C/c1cccc([N+](=O)[O-])c1)NC(=S)Nc1ccccc1C(=O)O	.	/	.	/	/
Cc1ccc[n+](C2=C([O-])c3ccccc3C(=O)C2=O)c1	/	/	/	.	/
Cc1ccc(NC(=O)COC(=O)c2c(-c3ccccc3)noc2C)cc1	.	?	.	.	.
CN(C)CC1CCC/C(=C\c2ccc(OC(=O)/C=C/c3ccc(Cl)c(Cl)c3)cc2)C1=O (centres undefined)	/	?	/	.	40µM
COc1ccc(N2CCN(C(=O)CCS(=O)(=O)c3ccc(OC)cc3)CC2)cc1	.	.	.	.	.
O=C1CC[C@@H](C(=O)NCC2Cc3cc(Cl)cc(-c4ccc5[nH]ccc5c4)c3O2)N1 (some centres undefined)	/	/	/	/	.
COC(=O)c1cc(NC(=O)c2c(C)noc2C)ccc1N1CCOCC1	.	.	.	.	.
COCCn1c(SCC(=O)NNC(=O)c2ccccc2)nc2ccccc21	.	.	/	.	.
COc1ccc(-n2c(O)c(C=NCc3ccc4c(c3)OCO4)c(=O)[nH]c2=O)cc1	.	.	.	.	.
CSC1=C(C#N)C(=O)NC(c2ccccc2O)S1 (centres undefined)	.	.	.	.	?
SMILES	AmpC no deterg	HCV inhibitor	AmpC detergent	HCMV inh	FMDV inh
OCc1ccccc1O[C@H]1OC(CO)C(O)C(O)C1O (some centres undefined)	/	/	/	/	.
CCOC(=O)C1(Cc2ccccc2)CCCN(C2CCCC2)C1 (centres undefined)	.	.	.	.	.
Cc1cc(C)cc(OCC(=O)N(Cc2ccc(Cl)cc2)C2CCS(=O)(=O)C2)c1 (centres undefined)	/	/	.	.	.
COc1ccc(NC(=O)C2CCCN(c3nnc(C)c4c(C)n(-c5ccccc5)nc34)C2)cc1Cl (centres undefined)	/	/	.	-90	.
COc1cc2c(c(OC)c1OC)-c1ccc(O)c(=O)cc1[C@@H](N)CC2	.	.	.	.	.
CCOC(=O)c1ccc(-n2[nH]c(-c3ccccc3)cc2=O)cc1	.	14µM	?	.	?
